Inconclusive results are not listed. Some structures have more than one record in an assay (separate samples or runs), and their calls can disagree. The source made the active and inactive calls. Calls come from the whole dose curve.
Tests used:
[1] = target: Acetylcholinesterase (Homo sapiens) (UniProt P22303); assay: Acetylcholinesterase (AChE) small molecule antagonists: colormetric cell-based qHTS assay (AID 1347395); note: nearly all actives have a fitted effect of over 30% in size; note: potency is the fitted concentration of half-maximal effect
In short: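 SH-SY5Y cells attached overnight, exposed to compound 30 min at 37 C, then given DTNB/acetylthiocholine; after 90 min at 37 C, colorimetric thiocholine read gives cellular AChE activity.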

[2] = target: Acetylcholinesterase (Homo sapiens) (UniProt P22303); assay: Acetylcholinesterase (AChE) small molecule antagonists: enzyme-based qHTS assay (AID 1347397); conditions: Potency: AChE enzyme activity inhibition; outcome: AChE enzyme activity inhibition; note: nearly all actives have a fitted effect of over 55% in size
In short: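 Absorbance-based detection of thiocholine with DTNB served as the read-out. Recombinant human AChE was exposed to compound for 30 min at RT before a 10 min RT incubation with acetylthiocholine.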

[3] = target: Acetylcholinesterase (Homo sapiens) (UniProt P22303); assay: Acetylcholinesterase (AChE) small molecule antagonists: fluorescence cell-based qHTS assay (AID 1347398); conditions: Potency: AChE activity; outcome: AChE activity; note: nearly all actives have a fitted effect of over 50% in size; note: potency is the fitted concentration of half-maximal effect
In short: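 Fluorimetric cell-based assay: intact SH-SY5Y cells, 30 min compound preincubation at 37 C, acetylthiocholine substrate with thiol probe Thiolite Green, 40 min RT development, fluorescence 490/520 nm.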

[4] = target: Acetylcholinesterase (Homo sapiens) (UniProt P22303); assay: Acetylcholinesterase (AChE) small molecule antagonists: enzyme-based qHTS assay with human liver microsomes (AID 1347399); conditions: Potency: qHTS inhibition; outcome: qHTS inhibition; note: nearly all actives have a fitted effect of over 60% in size
In short: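 Recombinant human AChE (50 mU/mL in the enzyme mix) and human liver microsomes (0.25 mg/mL final) were preincubated with compound and NADPH (0.25 mg/mL final) for 30 min at 37 C. Acetylthiocholine/DTNB was then added; thiocholine was read colorimetrically after 10 min at room temperature.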
% is set by controls: 0 for no effect and ±100 for the full control effect.

Sequence of Acetylcholinesterase (Homo sapiens) (P22303 whole entry, looked up): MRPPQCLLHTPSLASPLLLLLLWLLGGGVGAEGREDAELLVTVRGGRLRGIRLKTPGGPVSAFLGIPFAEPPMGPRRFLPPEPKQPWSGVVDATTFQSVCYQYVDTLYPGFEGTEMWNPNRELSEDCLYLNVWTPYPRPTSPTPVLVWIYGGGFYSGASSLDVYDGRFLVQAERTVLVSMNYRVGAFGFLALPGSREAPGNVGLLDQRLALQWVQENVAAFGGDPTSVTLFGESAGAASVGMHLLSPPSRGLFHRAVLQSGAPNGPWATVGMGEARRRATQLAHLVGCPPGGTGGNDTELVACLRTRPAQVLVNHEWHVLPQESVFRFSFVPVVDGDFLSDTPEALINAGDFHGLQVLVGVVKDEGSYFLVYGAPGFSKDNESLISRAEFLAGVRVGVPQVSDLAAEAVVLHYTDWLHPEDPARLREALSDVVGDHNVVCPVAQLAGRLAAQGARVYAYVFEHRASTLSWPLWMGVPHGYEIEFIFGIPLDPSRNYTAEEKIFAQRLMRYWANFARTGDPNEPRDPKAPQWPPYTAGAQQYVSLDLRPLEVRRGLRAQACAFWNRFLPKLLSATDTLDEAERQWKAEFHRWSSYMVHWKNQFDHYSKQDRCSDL

CC(C)c1ccccc1O
inactive: Potency [1] | Potency [2] | Potency [3] | Potency [4]

NC(CCC(=O)O)C(=O)O (stereo not given)
inactive: Potency [1] | Potency [2] | Potency [3] | Potency [4]

O=Cc1ccccc1S(=O)(=O)O
inactive: Potency [1] | Potency [2] | Potency [3] | Potency [4]

CCc1cc2cc(OC)c(OC)cc2c(Cc2ccccc2)n1
inactive: Potency [1] | Potency [2] | Potency [3] | Potency [4]

Cc1ccc(C(=O)c2ccc(CC(=O)O)n2C)cc1
inactive: Potency [1] | Potency [2] | Potency [3] | Potency [4]

C=C[C@H]1CN2CC[C@H]1C[C@@H]2[C@@H](O)c1ccnc2ccc(OC)cc12
inactive: Potency [1] | Potency [2] | Potency [3] | Potency [4]

CCCCCCCC
inactive: Potency [1] | Potency [2] | Potency [3] | Potency [4]

O=C(OCCOCCOCCOC(=O)c1ccccc1)c1ccccc1
inactive: Potency [1] | Potency [2] | Potency [3] | Potency [4]

CCCCCCCCS
inactive: Potency [1] | Potency [2] | Potency [3] | Potency [4]

COc1ccc(CCO)cc1
inactive: Potency [1] | Potency [2] | Potency [3] | Potency [4]

O=C=NCc1cccc(CN=C=O)c1
inactive: activity, negative = inhibition [1] -0.545% [at 23.6 µM] | activity change, negative = inhibition [2] 0.393% [at 23.6 µM] | activity change, negative = inhibition [3] -0.0492% [at 23.8 µM] | activity change, negative = inhibition [4] 0.648% [at 23.6 µM]

C[C@H]1C[C@H]2[C@@H]3CCC4=CC(=O)C=C[C@]4(C)[C@@]3(F)[C@@H](O)C[C@]2(C)[C@@]1(O)C(=O)CO
inactive: Potency [1] | Potency [2] | Potency [3] | Potency [4]

CC(CN(C)C)C(C)(O)Cc1ccc(Cl)cc1 (stereo not given)
inactive: Potency [1] | Potency [2] | Potency [3] | Potency [4]

FC(F)(F)c1ccccc1-n1ccnc1
inactive: Potency [1] | Potency [2] | Potency [3] | Potency [4]

CCCC[O][Al]([O]CCCC)[O]CCCC
inactive: Potency [1] | Potency [2] | Potency [3] | Potency [4]

NC(N)=NC(N)=NCCc1ccccc1
inactive: Potency [1] | Potency [2] | Potency [3] | Potency [4]

CC1=C(C)S(=O)(=O)CCS1(=O)=O
inactive: Potency [1] | Potency [2] | Potency [3] | Potency [4]

O=C(Oc1ccccc1)Oc1ccccc1
inactive: Potency [1] | Potency [2] | Potency [3] | Potency [4]

OCC1CC2CC1C1CCC(CO)C21 (stereo not given)
inactive: Potency [1] | Potency [2] | Potency [3] | Potency [4]

CC(C)N=C(N)/N=C(\N)Nc1ccc(Cl)cc1
inactive: Potency [1] | Potency [2] | Potency [3] | Potency [4]

C[Si](O[Si](C)(C)C)O[Si](C)(C)C
inactive: Potency [1] | Potency [2] | Potency [3] | Potency [4]

N#CCc1ccc(Cl)cc1Cl
inactive: Potency [1] | Potency [2] | Potency [3] | Potency [4]

C[C@H]1[C@@H](c2ccccc2)NC(=O)N1C
inactive: Potency [1] | Potency [2] | Potency [3] | Potency [4]

CC1=CC(C)C(C=O)CC1 (stereo not given)
inactive: Potency [1] | Potency [2] | Potency [3] | Potency [4]

CCCCCC=O
inactive: Potency [1] | Potency [2] | Potency [3] | Potency [4]

CCCC/C=C/CCCCO
inactive: Potency [1] | Potency [2] | Potency [3] | Potency [4]

CC(C)S
inactive: Potency [1] | Potency [2] | Potency [3] | Potency [4]

Oc1cccc2cc3cccc(O)c3c(O)c12
inactive: Potency [1] | Potency [2] | Potency [3] | Potency [4]

CC1=CC(=O)CCC1
inactive: Potency [1] | Potency [2] | Potency [3] | Potency [4]

Cc1cccc(C)c1OCC(C)N (stereo not given)
inactive: outcome [1] | outcome [2] | outcome [3] | outcome [4]

CC1(C)SC(C)(C)SC(C)(C)S1
inactive: Potency [1] | Potency [2] | Potency [3] | Potency [4]

CCN(C=O)CC
inactive: Potency [1] | Potency [2] | Potency [3] | Potency [4]

C1COC(NC(C2CC2)C2CC2)=N1
inactive: Potency [1] | Potency [2] | Potency [3] | Potency [4]

O=[N+]([O-])c1ccc(CCO)cc1
inactive: Potency [1] | Potency [2] | Potency [3] | Potency [4]

Oc1ccc(Cc2ccccc2)cc1
inactive: Potency [1] | Potency [2] | Potency [3] | Potency [4]

C=CC(C)(O)CCC=C(C)C (stereo not given)
inactive: Potency [1] | Potency [2] | Potency [3] | Potency [4]

CCCCCCCC/C=C\CCCCCCCC(=O)NCc1ccc(O)c(OC)c1
inactive: Potency [1] | Potency [2] | Potency [3] | Potency [4]

O=C(O)CCCCC1CCSS1 (stereo not given)
inactive: Potency [1] | Potency [2] | Potency [3] | Potency [4]

CC(=O)c1ccc(C)cc1
inactive: Potency [1] | Potency [2] | Potency [3] | Potency [4]

CC(C)CC(=O)CC(C)C
inactive: Potency [1] | Potency [2] | Potency [3] | Potency [4]

CC(C)(CO)C(O)C(=O)NCCCO (stereo not given)
inactive: Potency [1] | Potency [2] | Potency [3] | Potency [4]

O=C(O)c1cc(N=Nc2ccc(S(=O)(=O)Nc3ccccn3)cc2)ccc1O
inactive: Potency [1] | Potency [2] | Potency [3] | Potency [4]

CCCCC(CC)COC(=O)CCCCCCCCC(=O)OCC(CC)CCCC (stereo not given)
inactive: Potency [1] | Potency [2] | Potency [3] | Potency [4]

CCCN(C1CCN(C(=O)C2CCNCC2)CC1)[C@@H]1CCc2ccc(OC)cc2C1
inactive: Potency [1] | Potency [2] | Potency [3] | Potency [4]

O=S(=O)(O)c1cc(S(=O)(=O)O)c2c(N=Nc3ccccc3)c(O)ccc2c1
inactive: Potency [1] | Potency [2] | Potency [3] | Potency [4]

COC(=O)c1cc(Cl)ccc1NS(=O)(=O)C(F)(F)F
inactive: Potency [1] | Potency [2] | Potency [3] | Potency [4]

CCOC(=O)CC(O)(CC(=O)OCC)C(=O)OCC
inactive: Potency [1] | Potency [2] | Potency [3] | Potency [4]

NCCN1CCNCC1
inactive: Potency [1] | Potency [2] | Potency [3] | Potency [4]

CN(C)C(=S)SC(=S)N(C)C
56.4 µM (active) and inactive: Potency [1]
inactive: Potency [2] | Potency [4]
35.6 µM (active) and inactive: Potency [3]

CN1CCN(C)CC1
inactive: Potency [1] | Potency [2] | Potency [3] | Potency [4]

C=CCNc1nc(NCC=C)nc(N2CCN(C(c3ccc(F)cc3)c3ccc(F)cc3)CC2)n1
inactive: outcome [1] | outcome [2] | outcome [3] | outcome [4]

O=CCCCC=O
inactive: Potency [1] | Potency [2] | Potency [3] | Potency [4]

CC(=O)Nc1ccc(/C=N/NC(N)=S)cc1
inactive: Potency [1] | Potency [2] | Potency [3] | Potency [4]

CCC(=O)Nc1cccc(N)c1
inactive: Potency [1] | Potency [2] | Potency [3] | Potency [4]

Oc1ccc2cc(SSc3ccc4cc(O)ccc4c3)ccc2c1
inactive: Potency [1] | Potency [2] | Potency [3] | Potency [4]

COCC(C)OC(C)=O (stereo not given)
inactive: Potency [1] | Potency [2] | Potency [3] | Potency [4]

O=C(NCc1ncc(C(F)(F)F)cc1Cl)c1c(Cl)cccc1Cl
inactive: Potency [1] | Potency [2] | Potency [3] | Potency [4]

CN1CCN(C2=Nc3cc(F)ccc3Cc3ccccc32)CC1
inactive: Potency [1] | Potency [2] | Potency [3] | Potency [4]

NC(N)=O
inactive: Potency [1] | Potency [2] | Potency [3] | Potency [4]

CCC1OCC(COc2ccc(Oc3ccccc3)cc2)O1 (stereo not given)
inactive: Potency [1] | Potency [2] | Potency [3] | Potency [4]

— PubChem BioAssay (Tox21)
